According to ChEMBL document CHEMBL1201862, “PubChem BioAssay data set” (2004):
Among all 400,000 compounds or so, about 2,100 (0.53%) were called active. About 14% were inconclusive and are not listed. How the calls were made is not given here. What follows is part of a selection rich in actives, with near analogues and random picks from the rest.

Each compound was assayed against Ataxin-2 (Homo sapiens) (UniProt Q99700) (assay: qHTS for Inhibitors of ATXN expression.).
Format: functional

Sequence of Ataxin-2 (Homo sapiens) (Q99700 whole entry): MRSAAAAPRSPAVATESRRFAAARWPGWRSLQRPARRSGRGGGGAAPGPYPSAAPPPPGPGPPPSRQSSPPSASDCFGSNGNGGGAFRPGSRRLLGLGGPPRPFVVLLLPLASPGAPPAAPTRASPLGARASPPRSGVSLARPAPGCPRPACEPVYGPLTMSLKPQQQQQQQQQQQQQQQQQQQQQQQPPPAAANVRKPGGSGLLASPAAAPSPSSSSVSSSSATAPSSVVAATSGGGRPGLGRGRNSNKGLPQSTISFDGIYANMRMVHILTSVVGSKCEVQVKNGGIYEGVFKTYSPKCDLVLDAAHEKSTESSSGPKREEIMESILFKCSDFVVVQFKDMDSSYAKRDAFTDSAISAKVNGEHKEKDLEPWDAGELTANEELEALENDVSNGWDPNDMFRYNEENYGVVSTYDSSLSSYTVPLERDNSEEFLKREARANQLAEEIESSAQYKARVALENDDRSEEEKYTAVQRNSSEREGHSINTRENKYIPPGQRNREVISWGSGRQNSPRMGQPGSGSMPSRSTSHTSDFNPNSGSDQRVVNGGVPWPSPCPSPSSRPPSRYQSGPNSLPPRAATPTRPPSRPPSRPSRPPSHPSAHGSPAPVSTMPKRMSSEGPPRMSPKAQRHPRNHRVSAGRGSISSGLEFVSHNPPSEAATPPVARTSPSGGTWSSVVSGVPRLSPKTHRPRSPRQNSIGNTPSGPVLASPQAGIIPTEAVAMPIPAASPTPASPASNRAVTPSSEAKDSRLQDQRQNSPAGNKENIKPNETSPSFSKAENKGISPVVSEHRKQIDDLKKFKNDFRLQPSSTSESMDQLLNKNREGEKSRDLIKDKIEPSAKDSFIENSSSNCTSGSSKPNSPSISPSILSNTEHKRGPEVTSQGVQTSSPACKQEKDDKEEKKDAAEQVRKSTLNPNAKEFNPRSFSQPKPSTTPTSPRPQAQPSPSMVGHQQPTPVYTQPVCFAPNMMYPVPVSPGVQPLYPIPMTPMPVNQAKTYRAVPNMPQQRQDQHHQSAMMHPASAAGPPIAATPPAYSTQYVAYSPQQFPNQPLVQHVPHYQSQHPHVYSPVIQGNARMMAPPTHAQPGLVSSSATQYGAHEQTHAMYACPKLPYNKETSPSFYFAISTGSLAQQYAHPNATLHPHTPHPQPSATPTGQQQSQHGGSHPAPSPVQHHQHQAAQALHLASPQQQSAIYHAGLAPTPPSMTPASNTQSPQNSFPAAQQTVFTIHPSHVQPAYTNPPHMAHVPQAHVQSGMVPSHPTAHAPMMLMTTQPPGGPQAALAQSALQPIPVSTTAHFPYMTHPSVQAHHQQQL

**Q.** With `COc1ccc2ccccc2c1/C=N/Nc1cccc(C(=O)O)c1` as the compound, how does the Potency read?
**A.** inactive

**Q.** Which Potency does the source give for `COc1ccc(-c2nn(-c3ccccc3)cc2/C=N/N2C(=O)CSC2=S)cc1` here?
**A.** 39.8 µM (active)

**Q.** How did the Potency turn out when `CCCCc1c(-c2ccc(Cl)cc2)ncn1CCc1ccccc1OC` was run?
**A.** 39.8 µM (active)

**Q.** For `CCN1CCN(c2cc(C)c3cc(NC(=O)c4cc(Br)ccc4Cl)ccc3n2)CC1`, which Potency is on record?
**A.** 31.6 µM (active)

**Q.** For `c1cc2c3c(cccc3c1)NC1(CCC3(CC1)Nc1cccc4cccc(c14)N3)N2`, which Potency is on record?
**A.** 35.5 µM (active)

**Q.** Which Potency does the source give for `O=C(CCC(=O)c1cccs1)NC1CCCCCC1` here?
**A.** inactive

**Q.** `COC(=O)c1ccc(CSc2nc(C(F)F)cc(C)c2C#N)o1` was tested. Which Potency did it give?
**A.** inactive

**Q.** How did the Potency turn out when `COC(=O)c1c(C(=O)OC)c2c(-c3ccccc3)cc3cccc1n32` was run?
**A.** inactive

**Q.** For `Cc1cccc(CC(=O)NC2CCN(C)CC2)c1`, which Potency is on record?
**A.** inactive

**Q.** With `N#C/C(=C\c1ccc(N2CCOCC2)o1)C(=O)NCCc1ccccc1` as the compound, how does the Potency read?
**A.** inactive

**Q.** For `CCc1nnc(NC(=O)c2ccc(Br)o2)s1`, which Potency is on record?
**A.** inactive

**Q.** With `Cc1cccc(NC(=O)CSc2nc3ccc(NC(=O)c4ccccc4)cc3s2)c1` as the compound, how does the Potency read?
**A.** 39.8 µM (active)

**Q.** How did the Potency turn out when `Cc1ccc2nc(Cl)nc(-c3ccccc3)c2c1` was run?
**A.** inactive

**Q.** With `O=C1c2oc3ccc(Cl)cc3c(=O)c2C(c2ccccn2)N1CCCN1CCOCC1` (stereo unspecified) as the compound, how does the Potency read?
**A.** inactive

**Q.** `OC(c1cccc(Cl)c1)c1nc(-c2ccc(C(F)(F)F)cc2)c[nH]1` (stereo unspecified) was tested. Which Potency did it give?
**A.** 39.8 µM (active)

**Q.** `CCOc1ccc(C(=O)COC(=O)Cn2[nH]c(=O)c3ccccc3c2=O)cc1` was tested. Which Potency did it give?
**A.** inactive

**Q.** For `CCCc1nnc(NC(=O)c2nc(S(=O)(=O)Cc3ccc(C)cc3)ncc2Cl)s1`, which Potency is on record?
**A.** 39.8 µM (active)

**Q.** For `Cc1ccccc1CS(=O)(=O)c1nnc([C@H](Cc2ccccc2)NC(=O)OC(C)(C)C)o1`, which Potency is on record?
**A.** 35.5 µM (active)

**Q.** For `CCc1nc2c(OCCC3CCCCC3)cccn2c1N(C)C(=O)C(C)C`, which Potency is on record?
**A.** 35.5 µM (active)

**Q.** Which Potency does the source give for `O=c1oc2ccccc2cc1-c1nc(-c2cccs2)cs1` here?
**A.** inactive

**Q.** For `CNc1c2cccc(C)c2nc2c(C(=O)NCCN(C)C)cccc12`, which Potency is on record?
**A.** 0.794 µM (active)

**Q.** How did the Potency turn out when `CCOC(=O)CS(=O)(=O)c1nc(-c2ccc(F)cc2)cc(C(F)(F)F)n1` was run?
**A.** 31.6 µM (active)

**Q.** Which Potency does the source give for `O=C(CCl)Nc1ccc(Oc2cnc3ccccc3n2)cc1` here?
**A.** 20 µM (active)

**Q.** `COc1cccc(/C=N/NC(=O)c2cnn(-c3ccccc3)c2N)c1` was tested. Which Potency did it give?
**A.** inactive

**Q.** For `N#C/C(=C\c1ccncc1)c1nc2c(s1)CCCC2`, which Potency is on record?
**A.** inactive

**Q.** For `Cn1c(C(=O)O)cc2c(=O)n3ccccc3nc21`, which Potency is on record?
**A.** inactive
